Reference: the supplement of paper PMC6555819

Columns and labels:
Assay in all cases: PBM binding z-score (relative to random genomic background probes); higher = stronger binding; sequences stand for … in GC…GCGATTGACAGCGTAGAATGAAGG
[1] = system: FXR:RXRa (NR concentration 270 nM, RXRa partner concentration 90 nM)
Summary of the method: (§1)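 Each nuclear receptor dimer, without ligand, was incubated for 1 h on custom Agilent 4×180K protein-binding microarrays. Binding was detected with antibodies against each partner (one per run), and scanned fluorescence was regression-normalized. The binding z-scores are referenced to random human genomic background probes.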

[2] = system: LXRa:RXRa (NR concentration 270 nM, RXRa partner concentration 90 nM)
Summary of the method: as §1

[3] = system: LXRa homodimer (NR concentration 270 nM)
Summary of the method: as §1

[4] = system: LXRb:RXRa (NR concentration 270 nM, RXRa partner concentration 90 nM)
Summary of the method: as §1

[5] = system: LXRb homodimer (NR concentration 270 nM)
Summary of the method: as §1

[6] = system: PPARa:RXRa (NR concentration 270 nM, RXRa partner concentration 90 nM)
Summary of the method: as §1

[7] = system: PPARg:RXRa (NR concentration 180 nM, RXRa partner concentration 90 nM)
Summary of the method: as §1

[8] = system: PPARg:RXRa 270nM:90nM, anti-RXR (NR concentration 270 nM, RXRa partner concentration 90 nM)
Summary of the method: as §1

[9] = system: PPARg:RXRa 30nM:10nM, anti-RXR (NR concentration 30 nM, RXRa partner concentration 10 nM)
Summary of the method: as §1

[10] = system: PPARg:RXRa 90nM:30nM, anti-RXR (NR concentration 90 nM, RXRa partner concentration 30 nM)
Summary of the method: as §1

[11] = system: PPARg:RXRa DBDmut IVT, anti-RXR (DBD mutation: RXRa K156A/R161A, NR concentration 270 nM, RXRa partner concentration 90 nM)
Summary of the method: as §1

[12] = system: PPARg:RXRa IVT, anti-PPARg (NR concentration 270 nM, RXRa partner concentration 90 nM)
Summary of the method: as §1

[13] = system: PPARg DBDmut:RXRa IVT, anti-PPARg (DBD mutation: PPARg1 K132A/R137A, NR concentration 270 nM, RXRa partner concentration 90 nM)
Summary of the method: as §1

[14] = system: PPARg DBDmut IVT, anti-PPARg (DBD mutation: PPARg1 K132A/R137A, NR concentration 270 nM)
Summary of the method: as §1

[15] = system: PPARg homodimer (NR concentration 180 nM)
Summary of the method: as §1

[16] = system: PXR:RXRa (NR concentration 270 nM, RXRa partner concentration 90 nM)
Summary of the method: as §1

[17] = system: PXR homodimer (NR concentration 270 nM)
Summary of the method: as §1

[18] = system: RARa:RXR (NR concentration 270 nM, RXRa partner concentration 90 nM)
Summary of the method: as §1

[19] = system: RARa homodimer (NR concentration 270 nM)
Summary of the method: as §1

[20] = system: RARb:RXRa (NR concentration 270 nM, RXRa partner concentration 90 nM)
Summary of the method: as §1

For GATACAGGGTCAGCTAGACGCCAGAGTATGGAAA, the PBM binding z-score [1] was 4.79, the PBM binding z-score [2] was 2.3 and the PBM binding z-score [3] was -0.39. The PBM binding z-score [4] was 2.07, the PBM binding z-score [5] was -0.431 and the PBM binding z-score [6] was 4.71. For the same sequence, the PBM binding z-score [7] was 3.71, the PBM binding z-score [8] was 3.1 and the PBM binding z-score [9] was 0.594. For the same sequence, the PBM binding z-score [10] was 1.97, the PBM binding z-score [11] was 0.771 and the PBM binding z-score [12] was 2.21. It also gave a PBM binding z-score [13] of 0.485, a PBM binding z-score [14] of 0.334 and a PBM binding z-score [15] of 1.15. For the same sequence, the PBM binding z-score [16] was 1.76, the PBM binding z-score [17] was 0.0262 and the PBM binding z-score [18] was 2.72. For the same sequence, the PBM binding z-score [19] was -0.118 and the PBM binding z-score [20] was 3.9.

In the case of ATATGTGGGTTAGCTGGGGTCATTCAGACTAGGC, the PBM binding z-score [1] is reported as 4.69, the PBM binding z-score [2] is reported as 5.5 and the PBM binding z-score [3] is reported as 2.93. For the same sequence, the PBM binding z-score [4] was 4.93, the PBM binding z-score [5] was 2.51 and the PBM binding z-score [6] was 5.09. The PBM binding z-score [7] was 5.17, the PBM binding z-score [8] was 4.9 and the PBM binding z-score [9] was 2.27. It also gave a PBM binding z-score [10] of 4.19, a PBM binding z-score [11] of 6.16 and a PBM binding z-score [12] of 5.6. It also gave a PBM binding z-score [13] of 3.15, a PBM binding z-score [14] of 2.88 and a PBM binding z-score [15] of 3.21. It also gave a PBM binding z-score [16] of 6.47, a PBM binding z-score [17] of 6.39 and a PBM binding z-score [18] of 5.9. The PBM binding z-score [19] was 1.64 and the PBM binding z-score [20] was 2.96.

Work on GGAACGAGGGCAGAGTTGATAGCATCTGTCGACG yielded a PBM binding z-score [1] of -0.283, a PBM binding z-score [2] of -0.148 and a PBM binding z-score [3] of -0.653. The PBM binding z-score [4] was -0.244, the PBM binding z-score [5] was -0.788 and the PBM binding z-score [6] was 2.39. For the same sequence, the PBM binding z-score [7] was 4.04, the PBM binding z-score [8] was 5.15 and the PBM binding z-score [9] was 3.38. The PBM binding z-score [10] was 4.85, the PBM binding z-score [11] was 2.1 and the PBM binding z-score [12] was 2.85. It also gave a PBM binding z-score [13] of 0.19, a PBM binding z-score [14] of -0.602 and a PBM binding z-score [15] of 0.635. The PBM binding z-score [16] was -0.0229, the PBM binding z-score [17] was -0.145 and the PBM binding z-score [18] was -0.365. It also gave a PBM binding z-score [19] of -0.977 and a PBM binding z-score [20] of 1.68.

GCTGCTAGGTCAGGTTGGCCAGCTAACGGGTACG was tested, and the PBM binding z-score [1] was 1.01, the PBM binding z-score [2] was 0.472 and the PBM binding z-score [3] was -0.875. For the same sequence, the PBM binding z-score [4] was 0.118, the PBM binding z-score [5] was -0.715 and the PBM binding z-score [6] was 1.32. For the same sequence, the PBM binding z-score [7] was 0.322, the PBM binding z-score [8] was 0.756 and the PBM binding z-score [9] was -0.322. The PBM binding z-score [10] was 0.219, the PBM binding z-score [11] was 2.74 and the PBM binding z-score [12] was 2.24. For the same sequence, the PBM binding z-score [13] was -0.719, the PBM binding z-score [14] was -0.956 and the PBM binding z-score [15] was 0.0382. For the same sequence, the PBM binding z-score [16] was -0.079, the PBM binding z-score [17] was -0.624 and the PBM binding z-score [18] was 0.336. For the same sequence, the PBM binding z-score [19] was -0.755 and the PBM binding z-score [20] was 3.1.

Work on TGAATCAGGTTAAAGATCAGGGAACGTGGCGTCG yielded a PBM binding z-score [1] of 0.631, a PBM binding z-score [2] of 0.732 and a PBM binding z-score [3] of -0.19. For the same sequence, the PBM binding z-score [4] was 0.221, the PBM binding z-score [5] was -0.0822 and the PBM binding z-score [6] was 3.29. The PBM binding z-score [7] was 4.92, the PBM binding z-score [8] was 5.85 and the PBM binding z-score [9] was 5.28. The PBM binding z-score [10] was 6.34, the PBM binding z-score [11] was 2.15 and the PBM binding z-score [12] was 3.33. The PBM binding z-score [13] was 0.98, the PBM binding z-score [14] was 0.175 and the PBM binding z-score [15] was 0.529. The PBM binding z-score [16] was 0.343, the PBM binding z-score [17] was -0.173 and the PBM binding z-score [18] was 1.17. The PBM binding z-score [19] was 0.262 and the PBM binding z-score [20] was 0.993.

AGAATGCGGTTAAGATCAGGGAAACAGAATACAT gave a PBM binding z-score [1] of -0.249, a PBM binding z-score [2] of -0.195 and a PBM binding z-score [3] of -0.0658. For the same sequence, the PBM binding z-score [4] was -0.185, the PBM binding z-score [5] was -0.913 and the PBM binding z-score [6] was -0.181. It also gave a PBM binding z-score [7] of 0.331, a PBM binding z-score [8] of 0.0448 and a PBM binding z-score [9] of 0.301. It also gave a PBM binding z-score [10] of 0.258, a PBM binding z-score [11] of -0.441 and a PBM binding z-score [12] of -0.00811. For the same sequence, the PBM binding z-score [13] was 0.624, the PBM binding z-score [14] was 0.11 and the PBM binding z-score [15] was 0.393. It also gave a PBM binding z-score [16] of -0.295, a PBM binding z-score [17] of -0.312 and a PBM binding z-score [18] of -0.225. For the same sequence, the PBM binding z-score [19] was 0.513 and the PBM binding z-score [20] was -0.152.

TAAATGAGGTTATAAGATCAGGGAACGTTGCAAA showed a PBM binding z-score [1] of 1.94, a PBM binding z-score [2] of 2.28 and a PBM binding z-score [3] of 0.212. For the same sequence, the PBM binding z-score [4] was 1.55, the PBM binding z-score [5] was 0.646 and the PBM binding z-score [6] was 2.85. The PBM binding z-score [7] was 2.1, the PBM binding z-score [8] was 2.73 and the PBM binding z-score [9] was 2.19. The PBM binding z-score [10] was 2.51, the PBM binding z-score [11] was 2.84 and the PBM binding z-score [12] was 2.73. The PBM binding z-score [13] was 1.59, the PBM binding z-score [14] was 1.61 and the PBM binding z-score [15] was 0.912. For the same sequence, the PBM binding z-score [16] was 1, the PBM binding z-score [17] was 0.251 and the PBM binding z-score [18] was 1.62. It also gave a PBM binding z-score [19] of 0.307 and a PBM binding z-score [20] of 1.33.

TCTTGTAGATCGAAGGTTAAGAAAGCCGAAGCCT was tested, and the PBM binding z-score [1] was 0.669, the PBM binding z-score [2] was 0.667 and the PBM binding z-score [3] was -0.334. For the same sequence, the PBM binding z-score [4] was 0.511, the PBM binding z-score [5] was -0.593 and the PBM binding z-score [6] was 2.25. It also gave a PBM binding z-score [7] of 3.11, a PBM binding z-score [8] of 5.23 and a PBM binding z-score [9] of 4.1. The PBM binding z-score [10] was 5.26, the PBM binding z-score [11] was 1.1 and the PBM binding z-score [12] was 1.32. It also gave a PBM binding z-score [13] of -0.629, a PBM binding z-score [14] of -0.226 and a PBM binding z-score [15] of 0.155. It also gave a PBM binding z-score [16] of 0.143, a PBM binding z-score [17] of -0.658 and a PBM binding z-score [18] of 0.948. For the same sequence, the PBM binding z-score [19] was -0.208 and the PBM binding z-score [20] was 0.667.

TAGCCTAGGTCATTCAGGGTCCAGTATAGAAAGC was tested, and the PBM binding z-score [1] was 4.67, the PBM binding z-score [2] was 4.27 and the PBM binding z-score [3] was 0.918. It also gave a PBM binding z-score [4] of 3.01, a PBM binding z-score [5] of 0.48 and a PBM binding z-score [6] of 3.74. For the same sequence, the PBM binding z-score [7] was 1.99, the PBM binding z-score [8] was 2.11 and the PBM binding z-score [9] was 0.487. The PBM binding z-score [10] was 1.23, the PBM binding z-score [11] was 1.57 and the PBM binding z-score [12] was 2.74. It also gave a PBM binding z-score [13] of 0.533, a PBM binding z-score [14] of 0.0908 and a PBM binding z-score [15] of 1.38. For the same sequence, the PBM binding z-score [16] was 3.27, the PBM binding z-score [17] was 0.324 and the PBM binding z-score [18] was 2.84. It also gave a PBM binding z-score [19] of -0.0201 and a PBM binding z-score [20] of 3.77.
